# Assay results taken from PubChem BioAssay AID488969 (Vanderbilt High Throughput Screening Facility, 2010).
# Over roughly 110,000 compounds, “z-score” has its median near -0.1; the highest 2% begin near 2. This is one part of a sample in which the highest values are shown more often than they occur. Calls of active or inactive are those of the source.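 How the source made its calls: active means z-score in the third read window above 3 or below -3; inactive means the rest.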
# Target: Metabotropic glutamate receptor 8 (Rattus norvegicus) (UniProt P70579)
# Sequence (P70579 whole entry, looked up): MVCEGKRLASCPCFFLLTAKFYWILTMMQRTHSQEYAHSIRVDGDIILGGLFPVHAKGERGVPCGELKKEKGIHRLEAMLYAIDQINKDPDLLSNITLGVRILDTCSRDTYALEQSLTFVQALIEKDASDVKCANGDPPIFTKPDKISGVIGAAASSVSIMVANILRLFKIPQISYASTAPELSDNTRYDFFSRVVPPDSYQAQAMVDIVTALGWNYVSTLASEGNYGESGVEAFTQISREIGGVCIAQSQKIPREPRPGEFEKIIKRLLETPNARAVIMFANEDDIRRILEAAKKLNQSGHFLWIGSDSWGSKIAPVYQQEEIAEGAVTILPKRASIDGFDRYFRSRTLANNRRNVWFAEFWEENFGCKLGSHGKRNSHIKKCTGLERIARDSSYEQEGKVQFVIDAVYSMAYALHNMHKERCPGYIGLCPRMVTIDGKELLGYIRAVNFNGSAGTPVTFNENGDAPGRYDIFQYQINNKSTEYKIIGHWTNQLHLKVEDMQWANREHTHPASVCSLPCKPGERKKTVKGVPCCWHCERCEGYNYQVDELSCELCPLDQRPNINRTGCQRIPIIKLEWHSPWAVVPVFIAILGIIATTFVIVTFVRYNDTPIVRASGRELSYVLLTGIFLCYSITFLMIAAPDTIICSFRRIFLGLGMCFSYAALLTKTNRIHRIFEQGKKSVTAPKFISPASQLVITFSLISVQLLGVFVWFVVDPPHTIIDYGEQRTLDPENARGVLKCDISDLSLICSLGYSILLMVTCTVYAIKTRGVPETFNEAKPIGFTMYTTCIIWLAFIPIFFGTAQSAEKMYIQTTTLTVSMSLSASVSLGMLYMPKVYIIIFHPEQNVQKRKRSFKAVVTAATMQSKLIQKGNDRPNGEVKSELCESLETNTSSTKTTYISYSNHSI
# Assay: mGluR8 Gi/Go-coupled signaling modulation – cell-based, rat, thallium flux, HTS, primary screen (AID 488969)
# Details: HEK293 rat mGluR8, GIRK (G protein-gated inwardly rectifying potassium channel) thallium flux, FluoZin2; at 10 µM; stronger effect = higher value; submaximal glutamate (EC20) added with thallium
row,Compound,z-score
1,CN(C)CCNS(=O)(=O)c1ccc(Cl)cc1,1.34
2,COc1ccccc1NCC(=O)N/N=C(\C)c1ccc(Br)s1,-0.279
3,Cc1ccc(C(=O)OCC(=O)Nc2sc3c(c2C#N)CCC3)cc1,-0.0585
4,CN(C)c1ccc(/C=N\NC(=S)SCN2C(=O)C3CCC(C)(C2=O)C3(C)C)cc1 (stereo not drawn),1.74
5,O=C(NN=C1C2CC3CC(C2)CC1C3)c1cc(Cl)ccc1O,0.0729
6,C=CCOc1cccc(C2/C(=C(/O)c3ccccc3)C(=O)C(=O)N2CCN2CCOCC2)c1 (stereo not drawn),-0.193
7,CC(C)n1c(NCCc2ccccc2)nc2c1c(=O)n(C)c(=O)n2C,2.39
8,COc1ccc(C)cc1NC(=O)C(Sc1ccccc1)c1ccccc1 (stereo not drawn),0.296
9,O=C(Nc1ccccc1C(F)(F)F)Nc1cccc2ccccc12,0.33
10,Cc1cc(-c2ccc(F)cc2)nc2cc(C(N)=O)nn12,0.242
11,COC(=O)c1ccccc1NC(=O)CSc1nnc(Cc2ccc(Cl)cc2)o1,-0.323
12,COC(=O)CC1COc2ccccc2N1C(=O)c1ccc(C(C)(C)C)cc1 (stereo not drawn),-0.191
13,Cc1cccc(NC(=S)NC(=O)c2cccs2)n1,5.04 (active)
14,O=C(O)c1ccc(-c2nc(-c3ccccc3)c(-c3ccccc3)[nH]2)cc1,-1.56
15,CCNC(=S)NN=C1CCC(C(C)(C)C)CC1 (stereo not drawn),0.883
16,Cc1ccc(-n2[nH]c(C)c(/C=N/c3ccccn3)c2=O)cc1,6.24 (active)
17,Cc1ccc(N=Nc2c(C)[nH][nH]c2=O)c(C)c1,0.772
18,COc1cc2c(cc1OC)C(COc1ccc3c(C)cc(=O)oc3c1)N(C(=O)c1ccco1)CC2 (stereo not drawn),0.044
19,O=C1CC(C(F)(F)C(F)(F)C(F)(F)F)=Nc2ccccc2N1,3.4 (active)
20,Cc1noc(C)c1C(=O)N1CCc2ccccc2C1,1.98
21,CN1C2C=C3C(C#N)=C(N)C(C#N)(C#N)[C@H](c4c(F)cccc4F)[C@H]3C1CC2 (stereo partly drawn),-0.484

row,Compound,z-score
1,O=c1c2ccccc2[nH]c(=S)n1CCCN1CCN(C2CCCCC2)CC1,10.2 (active)
2,COc1ccc2nc(N3C(=O)/C(=C/c4ccccc4)NC3=S)sc2c1,11.9 (active)
3,Cc1ccc(NC(=O)C2CCCN2S(=O)(=O)c2cccc3cccnc23)cc1F (stereo not drawn),2.9
4,CN(C)CCC1Sc2ccccc2Oc2ccccc21 (stereo not drawn),1.77
5,O=C(NCc1ccc2c(c1)OCO2)c1cc2ccccc2o1,-0.522
6,COc1ccc(C(=O)Nc2nc3ccc4nc(C)sc4c3s2)cc1,-0.0988
7,O=C(NC(=S)Nc1ccc(Cl)cn1)c1cccs1,10.3 (active)
8,CC(=O)Nc1ccccc1OCC(=O)c1ccc2c(c1)OCO2,2.07
9,N/C(=N\OC(=O)c1ccc(Br)cc1)c1ccccc1,-0.37
10,COCCCn1ccc(O)c(Cc2ccc(F)cc2)c1=O,-0.0433
11,CCOc1ccc2c(c1)c(N=NC(=N)N)c(O)n2C,-0.224
12,CCC(C)c1ccc(NC(=S)Nc2ccc(OC)cc2C)cc1 (stereo not drawn),0.0172
13,O=C(NC1CCCCC1)C(c1ccccc1)N(Cc1ccco1)C(=O)Cn1cnc2ccccc21 (stereo not drawn),-1.29
14,CCOC(=O)CN1NC2(CCC(C)CC2)NC1=S (stereo not drawn),-0.408
15,CCc1cc(C(N)=O)c(NC(=O)c2ccc(OC)cc2)s1,3.98 (active)
16,N=c1n(Cc2ccccc2)c2ccccc2n1CC(O)c1ccccc1 (stereo not drawn),0.899
17,CCn1nnc(NC(=O)COc2cc(C)ccc2C(C)C)n1,-0.0287
18,Cc1nc2ccccc2cc1C(=O)N/N=C/c1cccs1,-0.0999
19,S=c1[nH]cc(-c2ccccc2)n1-c1cccc(Cl)c1,2.94
20,O=C1CC(c2ccc(S(=O)(=O)NCCOc3ccccc3)cc2)CN1 (stereo not drawn),0.129
21,CC(C)COP(=O)(OCC(C)C)C(O)c1ccc(F)cc1 (stereo not drawn),0.263

row,Compound,z-score
1,Cc1cc(/C=N/NC(N)=O)c(C)c(CO)c1,-0.0977
2,CCOC(=O)c1ccccc1NC(=O)c1cccc(F)c1,0.0409
3,COc1ccccc1NC(=O)C(Sc1ccccc1)c1ccccc1 (stereo not drawn),0.792
4,COc1ccc(-c2nsc3c(SCC(=O)Nc4cc(C)ccc4C)ncnc23)cc1,0.00156
5,Oc1ccc(Br)cc1/C=N/n1cnc2ccccc21,2.45
6,CNc1ccc(Br)cc(C(=O)/C=C/c2ccc(OC)cc2)c1=O,0.019
7,CCc1ccc(S(=O)(=O)N2CC(=O)Nc3ccccc32)cc1,-0.195
8,c1ccc(-c2nnc(-c3ccccc3)c(-c3c[nH]c4ccccc34)n2)cc1,0.446
9,CN(C1CCCCC1)S(=O)(=O)c1ccc(S(=O)(=O)N2CCN(CCC#N)CC2)cc1,0.242
10,Cc1cc(C)nc(NS(=O)(=O)c2ccc(NC(=O)CCC3COc4ccccc4O3)cc2)n1 (stereo not drawn),-0.4
11,Cc1noc(/C=C/N(C)C)c1S(=O)(=O)N(C)CC(=O)NC1CCCCC1,2.18
12,O=C(Nc1nnc(CSCc2ccc(F)cc2)s1)c1cccc([N+](=O)[O-])c1,-0.37
13,COc1ccc(Nc2nc(N)nc(CSc3nnc(N)s3)n2)cc1,-0.571
14,Cc1ccc(OCCN2CCN(CC(O)Cn3c4ccccc4c4ccccc43)CC2)cc1 (stereo not drawn),0.113
15,Cc1ccc(NC(=O)CN(C)C(=O)CCOc2ccccc2C)cc1,1.66
16,Fc1ccc(CNC(=S)Nc2ccc(Cl)cc2Cl)cc1,0.134
17,CC1=C/C(=N\OS(=O)(=O)c2ccccc2)C(C)=CC1=O,-0.189
18,Cc1ccc(NC(=O)/C(C#N)=C/c2cc(C)n(-c3ccc(N4CCOCC4)c([N+](=O)[O-])c3)c2C)c(C)c1,-0.136
19,S=c1nc(-c2ccccc2)n(Cc2ccco2)c2c1CCCC2,2.16
20,CCOC(=O)CSc1nnc2cc(C)c3ccccc3n12,-1.09
21,CCOC(=O)c1nn(-c2ccc(C)c(C)c2)c(=O)c2c(N)scc12,-0.137

row,Compound,z-score
1,O=C(CSC1=Nc2ccccc2C2=NC(c3ccccc3)C(=O)N12)NCC1CCCO1 (stereo not drawn),2.65
2,Cc1ccc(NC(=O)CSc2nc3ccccc3c(=O)n2CCCN2CCCCC2)cc1C,0.975
3,Cc1ccc(/C=N/c2sc3c(c2C#N)CCCCC3)o1,-0.0448
4,CCOC(=O)C1=C(c2ccccc2)OC(N)=C(C#N)C1C1CCCCC1 (stereo not drawn),-0.435
5,CS(=O)(=O)NCc1csc(-c2ccccc2)n1,2.26
6,C=CCNC(=S)Nc1sc2c(c1C(=O)OCC)CC(C(C)C)OC2 (stereo not drawn),8.63 (active)
7,CC(C)CC(NC(=O)c1ccc(Cl)cc1)C(=O)O (stereo not drawn),-0.0425
8,O=[N+]([O-])c1ccc(NC(=S)N2CCN(c3ccc(F)cc3)CC2)cc1,-0.0841
9,O=C(Nc1nnc(C(F)(F)F)s1)C1COc2ccccc2O1 (stereo not drawn),-0.109
10,NC(=O)c1c(NC(=O)CSc2nc3c(c(C(F)(F)F)n2)CCc2ccccc2-3)sc2c1CCCC2,-0.123
11,Cc1ccc(C)c(NC(=S)c2nc3ccccc3s2)c1,8.98 (active)
12,CC(=O)N1c2c(ccc3ccccc23)C(C)CC12CCCCC2 (stereo not drawn),-0.635
13,CN(C)CCN1C(=O)c2oc3ccc(F)cc3c(=O)c2C1c1ccncc1 (stereo not drawn),-0.265
14,COc1ccc(/C=c2\s/c(=C/C(=O)c3ccc(C)cc3)[nH]c2=O)cc1OC,0.46
15,CCOc1ccc(NC(=O)Nc2ccc(N(C)C(C)=O)cc2)cc1,0.478
16,CCC1(O)CC(C(=O)OC)=NN1C(=O)c1ccccc1 (stereo not drawn),0.602
17,NC1=NC(=O)/C(=C/c2cccs2)S1,-0.848
18,O=C(Nc1cc(C(=O)N2CCCC2)ccc1N1CCCC1)c1ccccc1,-1.7
19,Cc1cccc(C)c1Nc1c(-c2ccsc2)nc2ncccn12,-0.464
20,CCN(c1ccccc1)S(=O)(=O)c1cc(C(=O)Nc2cccc(Cl)c2)ccc1F,-0.0119
